Laboratory results from PubChem BioAssay (NCATS).
Results filed as inconclusive are left out. Activity calls are given as the source filed them. Unless noted, calls follow the shape of the dose curve; as a rule, active = well fitted curve in the direction sought with a large enough effect; inconclusive = small, poorly fitted or top-dose-only effect, or another doubt; inactive = no such curve, though single readings can be large; an effect the other way counts as inactive or inconclusive.

Experiments:
[1] = biological target: Vitamin D3 receptor (Homo sapiens) (UniProt P11473); test: qHTS assay for small molecule antagonists of vitamin D receptor signaling (AID 588541; calls by dose curve;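 also: receptor activated by calcitriol during compound treatment; % is scaled to controls: 0 for no effect and ±100 for the full control effect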)
Summary of the method: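 VDR-UAS-bla HEK293T cells (2000/well, 2% charcoal-stripped FBS) were treated with titrated compounds plus 1-alpha,25-dihydroxyvitamin D3 (50 nM or 3 nM final) for 16 h at 37 C. CCF4 beta-lactamase fluorescence was read; Hill fits gave IC50.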

[2] = biological target: Vitamin D3 receptor (Homo sapiens) (UniProt P11473); test: qHTS assay for small molecule agonists of vitamin D receptor signaling (AID 588543; calls by dose curve;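 also: 0% = DMSO basal and 100% = reference agonist control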)
Summary of the method: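 VDR-UAS-bla HEK293T cells, 2000/well, 2% charcoal-stripped FBS; compound titration 16 h at 37 C; CCF4 beta-lactamase ratio read. Normalized to 50 nM 1-alpha,25-dihydroxyvitamin D3 (100%) and DMSO; Hill fit gives EC50, efficacy.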

[3] = biological target: Thyroid hormone receptor beta (Homo sapiens) (UniProt P10828); test: qHTS assay for small molecule agonists of thyroid hormone receptor beta signaling (AID 588545; calls by dose curve;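 also: 0% = DMSO only and 100% = 10 nM T3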)
Summary of the method: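 TR-UAS-bla GripTite HEK 293 cells (2500/well, medium with 2% charcoal/dextran FBS) were treated in agonist mode for 18 h at 37 C, titrated. Beta-lactamase was read by CCF4 ratio after 2 h; normalized to 10 nM T3 (100%) and DMSO, Hill-fitted for EC50 and efficacy.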

[4] = qHTS assay for small molecule activators of the p53 signaling pathway (AID 651743; active = well fitted activation curve with a large enough effect in the signal ratio, not every such curve was filed as active; the % refers to the signal ratio; also: % of control where 0% means no effect); details: HCT-116 p53RE-bla, beta-lactamase FRET ratio, 16 h; activation: stronger effect = higher value
Summary of the method: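 Here HCT-116 cells with an integrated p53-responsive beta-lactamase gene were incubated with compounds (16 hours, 37 C) after a 5-hour plating period; beta-lactamase activity was detected as fluorescence intensity via B/G FRET substrate.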

[5] = biological target: Peroxisome proliferator-activated receptor alpha (Homo sapiens) (UniProt Q07869); test: qHTS assay for small molecule agonists of the peroxisome proliferator-activated receptor alpha (PPARalpha) signaling pathway (AID 651778); details: PathHunter PPARalpha complementation, chemiluminescence, 6 h; max response: stronger effect = higher value; also: % of control where 0% means no effect
Summary of the method: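 Cells plated at 2,000/well and held overnight at 37 C, 5% CO2, then compound added by pin tool for 6 hr; after PathHunter detection reagent and 60 min at room temperature, chemiluminescence from enzyme complementation was read.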

[6] = qHTS assay for cell viability of the p53RE-bla HCT-116 cell line (AID 743292); also: % is scaled to controls: 0 for no effect and ±100 for the full control effect; nearly all actives have a fitted effect of over 55% in size
Summary of the method: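 After plating at 4,000 cells per well and a 5 h rest at 37 C, HCT-116 cells carrying p53RE-bla received test chemicals in DMSO. Sixteen hours later at 37 C, CellTiter-Glo was added and luminescence recorded following 30 min at room temperature.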

[7] = NCATS anti-infectives library activity on the primary C. elegans qHTS viability assay (AID 1745855; calls by dose curve; also: potency is read from the fitted curve at half-maximal effect)
Summary of the method: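 Titration-based screen in worms: eggs hatched overnight in M9, L1 larvae fed TOP10 capsules in S medium with compound, incubated 21 °C for 7 days; fluorescent objects gated by size and intensity at days 0, 3 and 7.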

[8] = biological target: Nuclear receptor subfamily 1 group I member 2 (Rattus norvegicus) (UniProt Q9R1A7); test: qHTS assay for small molecule activators of the rat pregnane X receptor (rPXR) signaling pathway (AID 651751; call rule not given here; also: 0% is about no effect); details: rPXR reporter cells, luciferase (One-Glo), 24 h
[9] = qHTS assay for small molecule activators of the human pregnane X receptor (PXR) signaling pathway (AID 720659; call rule not given here; also: 0% is about no effect)
[10] = Viability counterscreen for antagonist of constitutive androstane receptor (CAR) against the NCATS DSHEA and TCM libraries (AID 1794837);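 also: compound exposure lasted 24 h before viability reading; 0% is about no effect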
Summary of the method: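 HepG2-CYP2B6-hCAR cells, 2,500/well, were exposed 24 hr at 37C to substances together with 48 uM CITCO (final). Viability was read as CellTiter-Fluor fluorescence (Ex/Em 405/540 nm) after 1 hr.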

[11] = biological target: Cytochrome P450 2D6 (Homo sapiens) (UniProt P10635); test: qHTS for inhibitors of CYP2D6 against the NCATS DSHEA and TCM libraries (AID 1919972); also: potency is read from the fitted curve at half-maximal effect
Summary of the method: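 qHTS, concentration–response format with most substances from 19.5 nM. CYP2D6 + pro-luciferin substrate, 15 min with compound, then 1x NADPH regen, 30–45 min RT dark. Glo detection 30 min, luminescence. Quinidine control.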

[12] = qHTS Counterscreen for compound interference against the NCATS DSHEA and TCM libraries (AID 1919978); details: firefly luciferase detection reagent interference, luminescence;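 also: compounds preincubated with 1 µM D-luciferin or buffer before detection reagent; % of control where 0% means no effect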
Summary of the method: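 Firefly luciferase detection reagent was added after compounds (19.5 nM–39.8 uM final) had been incubated 15 min at room temperature with 1 uM D-luciferin or with 100 mM phosphate buffer alone. Luminescence was read after 30 min at room temperature.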

[13] = Dual reporter qHTS for agonist of Pregnane X Receptor (hPXR) against the NCATS DSHEA and TCM libraries: Fluorescence readout (AID 1920058); also: 0% is about no effect
Summary of the method: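 Fluorescence read-out for cell viability: CellTiter-Fluor, 1 h at 37 °C, Ex/Em 405/540 nm. This followed ~24 h treatment of hPXR-Luc HepG2 cells with substances in agonist mode.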

[14] = biological target: Nuclear receptor subfamily 1 group I member 2 (Homo sapiens) (UniProt O75469); test: Dual reporter qHTS for antagonist of Pregnane X Receptor (hPXR) against the NCATS DSHEA and TCM libraries: Luminescence Readout (AID 1920060); also: 0% is about no effect
Summary of the method: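 Rifampicin-stimulated (2 uM final) hPXR-luciferase HepG2 cells were treated for 24 h with DSNP/TCM substances. Viability came from CellTiter-Fluor fluorescence, reporter activity from ONE-Glo luminescence.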

[15] = qHTS profiling for inhibitors of Plasmodium falciparum proliferation (AID 504749);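 also: 0% = DMSO vehicle and full inhibition = artemisinin control; nearly all actives have a fitted effect of over 60% in size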; details: P. falciparum in erythrocytes, SYBR Green DNA, 72 h, at 28.7 µM (top of the series)
Summary of the method: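 Fluorescence of SYBR Green-bound parasite DNA, read at 485/535 nm, served as the growth measure. Infected erythrocytes were cultured with compound 72 h; artemisinin (0.29 uM) and DMSO wells defined the normalization range.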

[16] = qHTS drug screen for cell cycle checkpoint inhibitors in PARPi-resistant BRCA-mutant ovarian cancer cell lines. (AID 1963452; calls by dose curve); details: PEO1/OlaR viability, CellTiter-Glo luminescence, 96 h, stronger effect = lower value
Summary of the method: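 PEO1, PEO4 and PEO1/OlaR ovarian cancer cells, 600 per well, exposed 96 h at 37C to a dilution series. Viability read by CellTiter-Glo luminescence, normalized to DMSO and empty wells; activity summarized as Z-AUC.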

[17] = qHTS assay for small molecule antagonists of peroxisome proliferator-activated receptor delta signaling (AID 588535; active = well fitted inhibition curve with a large enough effect in the signal ratio, with a control signal flat, not every such curve was filed as active; the % refers to the signal ratio;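 as to max response: cells co-treated with a PPAR-delta agonist as stimulator during compound exposure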); details: HEK293T PPARd-UAS-bla, beta-lactamase FRET ratio, 18 h; 460 nm channel
Summary of the method: (§1)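 Compounds tested in titration on PPAR-delta-UAS-bla HEK293T cells grown in charcoal/dextran-stripped serum (2%); beta-lactamase activity read via CCF4 emission at 460 and 530 nm.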

[18] = biological target: Peroxisome proliferator-activated receptor delta (Homo sapiens) (UniProt Q03181); test: as above
Summary of the method: as §1

[19] = biological target: Cytochrome P450 2C19 (Homo sapiens) (UniProt P33261); test: qHTS Assay for Inhibitors and Substrates of Cytochrome P450 2C19 (AID 899); also: potency is read from the fitted curve at half-maximal effect; nearly all actives have a fitted effect of over 60% in size
Summary of the method: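 Human CYP2C19 (5nM) with Luciferin-H EGE at 10uM (its KM) in 50mM KPO4 was preincubated with compound for 10 min at 37C. NADPH regeneration started a 60 min 37C reaction. Luciferin was read by luminescence, normalized to 57uM ketoconazole.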

Vitamin D3 receptor (Homo sapiens), sequence (P11473 whole entry, looked up): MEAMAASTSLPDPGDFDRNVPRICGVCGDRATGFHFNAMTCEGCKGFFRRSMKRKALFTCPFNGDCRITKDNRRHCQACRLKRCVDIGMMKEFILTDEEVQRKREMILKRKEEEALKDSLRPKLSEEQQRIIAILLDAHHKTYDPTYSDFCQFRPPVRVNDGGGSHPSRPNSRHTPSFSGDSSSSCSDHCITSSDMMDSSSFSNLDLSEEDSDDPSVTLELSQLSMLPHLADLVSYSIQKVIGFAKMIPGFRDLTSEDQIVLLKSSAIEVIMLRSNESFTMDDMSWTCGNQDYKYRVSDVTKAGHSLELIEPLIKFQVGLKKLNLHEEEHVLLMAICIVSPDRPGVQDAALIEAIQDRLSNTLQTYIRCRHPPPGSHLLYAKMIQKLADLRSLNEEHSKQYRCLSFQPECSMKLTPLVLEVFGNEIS
Thyroid hormone receptor beta (Homo sapiens), sequence (P10828 whole entry, looked up): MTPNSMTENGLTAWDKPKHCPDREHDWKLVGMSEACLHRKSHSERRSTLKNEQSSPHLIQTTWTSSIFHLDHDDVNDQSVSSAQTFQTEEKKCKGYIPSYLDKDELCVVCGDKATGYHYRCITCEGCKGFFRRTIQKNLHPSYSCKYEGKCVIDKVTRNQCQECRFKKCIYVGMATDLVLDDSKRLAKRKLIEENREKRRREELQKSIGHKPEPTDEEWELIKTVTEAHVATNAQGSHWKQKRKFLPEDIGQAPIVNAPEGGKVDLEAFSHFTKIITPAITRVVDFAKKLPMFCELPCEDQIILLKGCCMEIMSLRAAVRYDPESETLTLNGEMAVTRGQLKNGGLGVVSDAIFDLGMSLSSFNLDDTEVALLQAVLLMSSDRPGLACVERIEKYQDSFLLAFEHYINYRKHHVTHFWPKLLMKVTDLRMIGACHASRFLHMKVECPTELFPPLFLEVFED
Cytochrome P450 2D6 (Homo sapiens), sequence (P10635 whole entry, looked up): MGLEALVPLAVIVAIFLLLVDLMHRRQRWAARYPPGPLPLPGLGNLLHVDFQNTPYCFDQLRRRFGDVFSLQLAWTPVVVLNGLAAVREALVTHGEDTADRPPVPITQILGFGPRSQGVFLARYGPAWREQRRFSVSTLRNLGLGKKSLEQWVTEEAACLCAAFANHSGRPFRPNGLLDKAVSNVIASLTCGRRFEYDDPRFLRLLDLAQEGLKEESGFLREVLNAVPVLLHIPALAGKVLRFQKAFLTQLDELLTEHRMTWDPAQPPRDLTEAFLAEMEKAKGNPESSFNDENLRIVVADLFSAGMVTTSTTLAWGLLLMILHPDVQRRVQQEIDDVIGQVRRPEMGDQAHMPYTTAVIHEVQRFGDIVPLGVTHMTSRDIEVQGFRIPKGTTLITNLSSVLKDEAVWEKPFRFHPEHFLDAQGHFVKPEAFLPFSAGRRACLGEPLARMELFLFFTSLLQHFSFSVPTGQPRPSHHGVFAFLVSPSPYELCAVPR
Nuclear receptor subfamily 1 group I member 2 (Rattus norvegicus), sequence (Q9R1A7 whole entry, looked up): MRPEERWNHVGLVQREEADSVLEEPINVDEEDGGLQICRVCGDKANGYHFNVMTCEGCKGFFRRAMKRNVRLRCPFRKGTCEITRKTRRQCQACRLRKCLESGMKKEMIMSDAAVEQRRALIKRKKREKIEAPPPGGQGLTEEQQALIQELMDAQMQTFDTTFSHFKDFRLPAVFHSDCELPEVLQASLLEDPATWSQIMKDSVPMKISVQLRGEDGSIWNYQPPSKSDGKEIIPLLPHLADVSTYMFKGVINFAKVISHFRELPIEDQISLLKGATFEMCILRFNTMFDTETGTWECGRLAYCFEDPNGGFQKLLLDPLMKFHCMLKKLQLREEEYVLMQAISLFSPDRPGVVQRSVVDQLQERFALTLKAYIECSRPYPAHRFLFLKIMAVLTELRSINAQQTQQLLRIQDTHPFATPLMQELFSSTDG
Peroxisome proliferator-activated receptor alpha (Homo sapiens), sequence (Q07869 whole entry, looked up): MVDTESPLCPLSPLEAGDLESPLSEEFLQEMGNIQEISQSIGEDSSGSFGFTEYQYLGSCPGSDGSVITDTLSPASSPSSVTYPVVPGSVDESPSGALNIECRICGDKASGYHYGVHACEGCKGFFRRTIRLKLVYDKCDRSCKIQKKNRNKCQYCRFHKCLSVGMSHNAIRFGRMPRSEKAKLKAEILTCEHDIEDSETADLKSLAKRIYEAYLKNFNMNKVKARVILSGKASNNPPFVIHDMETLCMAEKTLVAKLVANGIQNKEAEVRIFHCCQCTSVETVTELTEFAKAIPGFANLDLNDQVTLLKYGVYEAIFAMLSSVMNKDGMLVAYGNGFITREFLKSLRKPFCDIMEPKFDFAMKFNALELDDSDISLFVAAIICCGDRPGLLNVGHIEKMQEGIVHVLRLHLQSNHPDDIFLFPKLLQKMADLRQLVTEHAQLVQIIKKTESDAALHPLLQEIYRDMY
Peroxisome proliferator-activated receptor delta (Homo sapiens), sequence (Q03181 whole entry, looked up): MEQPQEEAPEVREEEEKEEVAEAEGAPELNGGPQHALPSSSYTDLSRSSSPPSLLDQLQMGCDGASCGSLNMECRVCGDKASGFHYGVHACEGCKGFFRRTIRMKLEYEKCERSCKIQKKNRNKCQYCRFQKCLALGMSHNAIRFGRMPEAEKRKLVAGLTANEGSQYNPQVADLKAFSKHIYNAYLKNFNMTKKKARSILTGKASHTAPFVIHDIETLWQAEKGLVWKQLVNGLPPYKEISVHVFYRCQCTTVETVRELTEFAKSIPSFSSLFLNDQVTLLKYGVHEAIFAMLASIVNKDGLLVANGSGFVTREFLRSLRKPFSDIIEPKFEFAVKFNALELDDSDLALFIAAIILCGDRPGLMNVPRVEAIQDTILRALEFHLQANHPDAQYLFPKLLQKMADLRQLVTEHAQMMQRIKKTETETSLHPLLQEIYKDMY
Nuclear receptor subfamily 1 group I member 2 (Homo sapiens), sequence (O75469 whole entry, looked up): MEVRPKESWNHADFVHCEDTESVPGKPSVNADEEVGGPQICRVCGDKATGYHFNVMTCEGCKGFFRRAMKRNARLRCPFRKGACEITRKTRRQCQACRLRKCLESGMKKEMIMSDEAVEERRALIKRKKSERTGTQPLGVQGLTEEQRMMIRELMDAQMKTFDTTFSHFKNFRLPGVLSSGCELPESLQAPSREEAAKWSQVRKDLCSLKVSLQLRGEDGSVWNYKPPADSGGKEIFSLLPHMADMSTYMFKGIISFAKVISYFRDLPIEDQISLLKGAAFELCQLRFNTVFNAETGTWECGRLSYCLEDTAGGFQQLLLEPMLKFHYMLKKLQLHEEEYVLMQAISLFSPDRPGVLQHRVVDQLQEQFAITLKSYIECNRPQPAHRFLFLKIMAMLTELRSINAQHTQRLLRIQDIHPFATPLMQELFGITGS
Cytochrome P450 2C19 (Homo sapiens), sequence (P33261 whole entry, looked up): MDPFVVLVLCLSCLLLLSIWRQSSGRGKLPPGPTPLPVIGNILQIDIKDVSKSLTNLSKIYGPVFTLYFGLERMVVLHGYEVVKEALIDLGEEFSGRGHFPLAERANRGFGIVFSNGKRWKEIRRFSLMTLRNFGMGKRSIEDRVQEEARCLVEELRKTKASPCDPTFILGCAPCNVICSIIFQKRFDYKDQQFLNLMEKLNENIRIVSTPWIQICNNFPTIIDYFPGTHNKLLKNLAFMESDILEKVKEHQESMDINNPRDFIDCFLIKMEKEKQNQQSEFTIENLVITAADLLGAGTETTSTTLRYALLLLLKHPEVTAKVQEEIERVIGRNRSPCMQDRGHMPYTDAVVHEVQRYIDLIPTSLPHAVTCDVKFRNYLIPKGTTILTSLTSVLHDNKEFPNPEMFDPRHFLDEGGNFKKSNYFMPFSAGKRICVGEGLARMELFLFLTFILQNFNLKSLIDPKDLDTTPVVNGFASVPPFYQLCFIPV

O=C(O[C@@H]1Cc2c(O)cc(O)cc2O[C@@H]1c1cc(O)c(O)c(O)c1)c1cc(O)c(O)c(O)c1
active: Potency [7] 0.163 µM
inactive: outcome [1] | outcome [2] | outcome [3] | activation [4] -1.73% | max response [5] -1.73% | Potency [6] | max response [8] -1.38% | outcome [9]

CC(C)=CCC[C@](C)(OC1OC(COC2OCC(O)C(O)C2O)C(O)C(O)C1O)[C@H]1CC[C@]2(C)[C@@H]1[C@H](O)C[C@@H]1[C@@]3(C)CC[C@H](OC4OC(CO)C(O)C(O)C4OC4OC(CO)C(O)C(O)C4O)C(C)(C)[C@@H]3CC[C@]12C (stereo not given in full)
inactive: outcome [10] | Potency [11] | max response [12] 4.44% | outcome [13] | outcome [14]

CC(C)CN(C[C@@H](O)[C@H](Cc1ccccc1)NC(=O)O[C@H]1CCOC1)S(=O)(=O)c1ccc(N)cc1
inactive: activity, negative = inhibition ([15]; parasite line A) -4.85% | activity, negative = inhibition ([15]; parasite line B) -24.9%

O=C1CCC[C@@H]2[C@@H]3CCC[N@+]4([O-])CCC[C@H](CN12)[C@H]34
0.635: Z-AUC ([16]; measured here: PEO1 parental Z-AUC)
0.881: Z-AUC ([16]; measured here: PEO4 Z-AUC)
inactive: Z-AUC [16] 1.48

CC(C)CN(C[C@@H](OP(=O)(O)O)[C@H](Cc1ccccc1)NC(=O)O[C@@H]1CCOC1)S(=O)(=O)c1ccc(N)cc1
inactive: activity, negative = inhibition ([15]; parasite line A) -4.75% | activity, negative = inhibition ([15]; parasite line B) 9.93%

C[Si](C)(C)O[Si](C)(C)O[Si](C)(C)C
inactive: Potency [18] | outcome [1] | outcome [2] | outcome [3] | activation [4] -8.05% | max response [5] 0.325% | Potency [6] | max response [8] 0.588% | outcome [9]
25.8%: max response [17]

COc1cc(-c2oc3cc(O)cc(O)c3c(=O)c2O)ccc1O
inactive: outcome [10] | max response [12] -5.64% | outcome [13] | outcome [14]
active: Potency [11] 4.47 µM

Cc1cc(/C=C/C#N)cc(C)c1Nc1ccnc(Nc2ccc(C#N)cc2)n1
active: Potency [7] 16.3 µM

CCCCCCCCOC(=O)c1cc(O)c(O)c(O)c1
-19.5%: max response [17]
inactive: Potency [18] | outcome [1] | outcome [2] | outcome [3] | max response [5] -2.68% | Potency [6] | max response [8] -0.212% | outcome [9]

O=C(/C=C/c1ccc(O)c2c1[C@H](C(=O)O)[C@@H](c1ccc(O)c(O)c1)O2)O[C@H](Cc1ccc(O)c(O)c1)C(=O)O
inactive: outcome [10] | Potency [11] | max response [12] -1.18% | outcome [13] | outcome [14]

O=C(O)c1cc(O)c2c(c1)[C@H]([C@H]1c3cc(C(=O)O)cc(O)c3C(=O)c3c(O[C@@H]4OC(CO)C(O)C(O)C4O)cccc31)c1cccc(O[C@@H]3OC(CO)C(O)C(O)C3O)c1C2=O (stereo not given in full)
inactive: activity, negative = inhibition ([15]; parasite line A) -10% | activity, negative = inhibition ([15]; parasite line B) -4.26%

O=C(/C=C/c1ccc(O)c(O)c1)O[C@@H]1CC(O)(C(=O)O)C[C@@H](OC(=O)/C=C/c2ccc(O)c(O)c2)C1O (stereo not given in full)
inactive: outcome [10] | Potency [11] | max response [12] 3.46% | outcome [13] | outcome [14]

O=c1ccc2cc3ccoc3cc2o1
active: Potency [19] 3.98 µM

COc1ccc(-c2oc3cc(OC)c(OC)c(O)c3c(=O)c2OC)cc1O
active: Potency [7] 0.816 µM

O=C(O)CCCCCCCCC(=O)O
inactive: Potency [18] | outcome [1] | outcome [2] | outcome [3] | activation [4] 0.877% | max response [5] -0.446% | Potency [6] | max response [8] -1.81% | outcome [9]
1.66%: max response [17]
